# The whole screen tested about 48,000 compounds, of which about 13,000 (27%) showed an effect of 50% or more. Some of the results follow.
# Tested on: Wolbachia pipientis
# Assay: Anti-Wolbachia Cell-Based Screen
# Format: functional
# Set-up: scale not given: in the data most compounds retested in dose-response had high values
# Conditions: 5 µM
row,Compound,Percent Effect [%]
1,Nc1nccnc1CC1CCCN(Cc2ccnc3ccccc23)C1 (configuration not stated),254.5
2,COCC(=O)Nc1nccn1Cc1ccc(Br)cc1,8.757
3,Cc1cc(NS(=O)(=O)c2cnc3onc(C)c3c2)no1,-3.715
4,CCSCCNC(=O)C(c1cccc(C)c1)N(C)C (configuration not stated),-29.39
5,Oc1ccc2oc3c(c2c1CN1CCOCC1)CCCC3,6.402
6,Cc1cnn(CC2CN(Cc3nc(C)c4ccccc4n3)CCO2)c1 (configuration not stated),114.4
7,COc1ccc(CN2CC[C@H]3[C@H]2CC(=O)N3Cc2cccc(C)n2)cc1.O=C(O)C(F)(F)F.O=C(O)C(F)(F)F,96.36
8,CC(C)(C)c1ccc(-c2n[nH]c3c2CN(CC2CCOC2)CC3)cc1 (configuration not stated),5.17
9,CN1Cc2c(C(=O)NCC3CCCO3)ncn2-c2ccccc2S1(=O)=O (configuration not stated),113.6
10,Cc1nc(N2CCC3(CCCN(CCO)C3=O)C2)c2sccc2n1 (configuration not stated),-11.1
11,Cc1nnc(N2CCCC3(CN(Cc4ccc(C)s4)CCO3)C2)o1.O=C(O)C(F)(F)F.O=C(O)C(F)(F)F (configuration not stated),-0.4451
12,Cc1nc([C@H]2C[C@H]3CN(C(=O)c4cc(C)c(C)s4)CC[C@@H]3O2)no1,1.908
13,CC1N(CC2CC2)C(=O)COC12CCN(C(=O)c1cscn1)CC2 (configuration not stated),-4.225
14,Brc1ccc(CNCc2nnc3n2CCC3)s1.Cl,7.308
15,CC(C)c1cc(C2CCN(Cc3cc(F)cc(F)c3)CC2)[nH]n1,18.27
16,c1cc(CCN2CCN(c3ccc4nncn4n3)CC2)ccn1,116
17,Cc1cn(Cc2ccccc2)nc1N,112.8
18,Cc1c(C(C)NC2CCN(C(C)C)CC2)cnn1-c1ccc(F)cc1F (configuration not stated),-0.2198
19,CCOCCCNC(=O)CN(c1cccc(F)c1)S(C)(=O)=O,112.7
20,Cc1noc(C)c1C(=O)NCC(c1ccc(F)cc1)N(C)C (configuration not stated),-4.601
21,O=C(c1cncs1)N1CCC(c2cnccn2)CC1,100.4
22,Cc1cnn(CCNCCCOc2ccc(C#N)cc2)c1,4.876
23,CS(=O)(=O)N1CC[C@H]2O[C@H](C(=O)NCc3cccnc3)CC[C@H]21,-7.533
24,O=C(Cc1ccc(F)c(F)c1)NC1COc2ccccc2C1=O (configuration not stated),-17.04
25,CCC(CNC(=O)c1ccco1)N1CCc2ccccc2C1 (configuration not stated),8.519
26,CCn1ncnc1CN1CCc2[nH]cnc2C1CCc1ccccc1 (configuration not stated),5.135

row,Compound,Percent Effect [%]
1,CN(C)C(=O)[C@@H]1CCO[C@@H]2CCN(CCc3ccccc3)C[C@@H]21.O=C(O)C(F)(F)F,0.9995
2,Cc1nc(C(=O)N2CCC(Nc3cccnn3)CC2)cs1,-1.209
3,C1CC(CN2C[C@H]3CC[C@@H]2CN(Cc2nnc(C4CC4)o2)C3)C1,1.497
4,COc1cccc2c1OCC(Cc1cc(C(N)=O)ccn1)C2 (configuration not stated),86.97
5,CC[C@@H](CO)NC(=O)c1coc(COc2ccc3sc(C)nc3c2)n1,-14.59
6,COc1c(CNCc2ccc(C(=O)N(C)C)cc2)c(C)nn1C.Cl,-9.305
7,CCn1ncc2c1C(COCC1CC1)N(C(=O)c1ccncn1)CC2.O=C(O)C(F)(F)F (configuration not stated),-5.083
8,CCOc1ccccc1-c1noc(CN2CCOC(CN(C)C)C2)n1 (configuration not stated),7.76
9,CCN(CC(=O)NC)C(=O)c1cc(-c2cccc(Cl)c2)no1,-2.874
10,Cc1nnc2n1CCN(CC(O)CN1CCC(C)CC1)C2 (configuration not stated),-0.2217
11,CCn1cc(C(=O)N2CCCC(c3[nH]ncc3S(C)(=O)=O)C2)cn1 (configuration not stated),-1.066
12,CCOC(=O)C1CCN(CCCc2nnnn2-c2ccccc2)CC1,10.8
13,O=C(O)C1(n2ccc(-c3ccco3)n2)CCN(Cc2ccsc2)CC1,105.5
14,CSc1nccn1-c1cccc(C(=O)NCCC(=O)NC(C)C)c1,87.94
15,CCOC(=O)N1CCC(OC)c2ccccc2N(C)C(=O)C1 (configuration not stated),82.02
16,COCc1n[nH]/c(=N\C(=O)c2c3c(nc4onc(C)c24)CCC3)s1,76.74
17,O=C(c1cc[nH]n1)N(Cc1ccc(F)cc1)CC1CC1,-5.824
18,CC(C)N1Cc2c(C(=O)N3CCN(C)CC3)nn(C)c2C1,107
19,O=C(c1cn2cc(Cl)cnc2n1)N1CCOCC(O)(CN2CCCC2)C1 (configuration not stated),-2.711
20,Cc1cnn(CC2CCCN2C(=O)CCc2ccco2)c1 (configuration not stated),108.9
21,CN1CCn2c(-c3cnn(C)c3)cnc2C12CCN(CC1CC1)CC2.O=C(O)C(F)(F)F.O=C(O)C(F)(F)F.O=C(O)C(F)(F)F,-10.48
22,Cl.OC1CCN(Cc2c(C3CCCNC3)[nH]c3ncccc23)CC1 (configuration not stated),-8.296
23,CC(C)CC(NCc1ccsc1)c1ccccn1 (configuration not stated),110.4
24,COCC(=O)N[C@@H]1CN(Cc2c[nH]nc2-c2cccs2)C[C@H]1O,113.8
25,Cc1n[nH]c(C2CN(CCc3cccs3)CCO2)n1 (configuration not stated),117.1
26,CC(c1ccco1)N(C)Cc1nc2c(cnn2C)c(=O)[nH]1 (configuration not stated),2.011

row,Compound,Percent Effect [%]
1,Cc1c(Br)cccc1C(=O)NCc1cnn(C)c1,-14.4
2,N#Cc1cnn(C(=O)COc2ccccc2F)c1N,-3.189
3,c1ccc(N2CCC(NCc3cccc4cn[nH]c34)C2)cc1 (configuration not stated),2.833
4,COc1ncccc1C(Cc1ccsc1)NC(=O)Cn1cccnc1=O (configuration not stated),115.2
5,COc1ccc(C2CCCN2C(=O)c2csc(NC(C)=O)n2)cc1 (configuration not stated),-0.5039
6,CCn1ncnc1CN(C/C=C/c1ccccc1)CCOC,8.107
7,O=C1CN(Cc2cc(O)c3cccc(F)c3n2)CCN1C1CCCC1,-1.558
8,COCCN1CC(c2nc(CSC)no2)CCC1=O (configuration not stated),7.021
9,Cn1cc(S(=O)(=O)N2CCCC2Cn2ccnc2)cc1C(N)=O (configuration not stated),-5.902
10,Cc1n[nH]c(C)c1CN(C)C(C(=O)O)c1ccc2c(c1)OCO2 (configuration not stated),109.5
11,COCCc1noc(CN2CCCCC2Cn2cc(C)cn2)n1 (configuration not stated),4.505
12,C=C(C)COc1ccccc1C(=O)N(C)C(C)c1c(C)n[nH]c1C (configuration not stated),-35.55
13,CC1CCN(C)c2ccccc2N1C(=O)c1ccc(=O)n(C)n1 (configuration not stated),-12.65
14,Cc1cc(N2CCC3(CCC(=O)N(CCCO)C3)CC2)nc(N(C)C)n1,15.64
15,COc1cc2cc3c(nc2cc1OC)OCCN(Cc1ccco1)C3,100
16,Cn1c(CN2CCCCC2)nnc1C1CCCN(C(=O)CCC(N)=O)C1 (configuration not stated),11.64
17,O=C(CCC1CC1)N1C[C@@H](CN2CCCC2)[C@@H](CO)C1,-10.86
18,CC(C)c1cc(C(=O)NCC2(C(N)=O)CCOCC2)nn1C(C)(C)C,-12.39
19,COC(C(=O)N1CCCN(Cc2cscn2)CC1)c1ccccc1 (configuration not stated),-16.29
20,COCCN1CC2(CCC1=O)CCN(Cc1cc(F)ccc1Cl)CC2,8.376
21,CCO[C@@H]1CCN(C(=O)c2ccnnc2)[C@@H]1Cc1cnn(C)c1,-9.757
22,Cc1nc(C)n(C2CCCN(C(=O)CCCc3ccccn3)C2)n1 (configuration not stated),81.77
23,CCN(CC)c1ccc2ccc(C(=O)O)cn12,-4.44
24,CNc1nc(N2CCN(C)C(CCO)C2)nc2c1CCC2 (configuration not stated),-12.86
25,CN1[C@H](Cn2cccn2)C[C@@H]2CN(Cc3cccs3)CC[C@@H]21.O=C(O)C(F)(F)F.O=C(O)C(F)(F)F.O=C(O)C(F)(F)F,118
26,Cc1cc(NC(=O)NCC(c2ccsc2)N(C)C)n(C)n1 (configuration not stated),-2.678

row,Compound,Percent Effect [%]
1,CCC[C@@H]1CN(S(=O)(=O)c2ccc(C)c(F)c2)C[C@H]1N(C)C,-4.153
2,Cc1cccc(S(=O)(=O)NCC2CCN(c3cnccn3)CC2)c1,113.6
3,Cc1nc(CN(C)C2CCN(CC3CCC3)C2)no1 (configuration not stated),98.61
4,Cc1cn[nH]c1C1COCCN1C(=O)c1cc(F)ccc1F (configuration not stated),95.39
5,CCOCC(O)CN1CCN(C(=O)c2ccncc2)CC1 (configuration not stated),2.226
6,COc1ccc(Br)cc1NCC(=O)NC(C)(C#N)C1CC1 (configuration not stated),14.48
7,O=C(CC(F)(F)F)N1CCCC(c2nccn2Cc2ccncc2)C1 (configuration not stated),-5.55
8,CC(C)CC(=O)N1CCc2ccc(S(=O)(=O)N3CCN(C)CC3)cc2C1,0.4144
9,COCCCNS(=O)(=O)c1ccc(N2CCCCS2(=O)=O)cc1,124.1
10,CC(C)c1noc(CN(C)C(c2ccc(F)cc2)c2cccnc2)n1 (configuration not stated),7.35
11,CSCC(=O)N(C)Cc1cnn(-c2ccc(F)cc2)c1,-3.16
12,CN1CCC2(CCN(CC3CC3)CC2)C1=O.O=C(O)C(F)(F)F,-0.5297
13,Cn1ccnc1CN1CCCN(C(=O)c2ccc(O)nc2)CC1,99.8
14,N#CCCCn1nnc(C2(NC(=O)c3ccccc3)CCCC2)n1,-18.68
15,CC(C)CN1C[C@@H]2CN(c3cnccn3)C[C@@H]2C1=O,-19.41
16,Cc1nn(C(C)C)c(C)c1NC(=O)c1ccncc1,7.79
17,O=S(=O)(NCC1CCN(c2ccccn2)CC1)c1ccccc1F,-4.881
18,O=C(Nc1cc(C2CCOCC2)[nH]n1)c1cscn1,-9.479
19,Cc1ccccc1OCC1CCCN(C(=O)CNC(=O)N(C)C)C1 (configuration not stated),1.963
20,CC(C)c1nn(C)c(N(C)C)c1CNCc1cccc(CN(C)C)c1.Cl,-0.8074
21,Cn1ccnc1CNC(=O)Nc1ccc(OC2CCC2)c(F)c1,1.11
22,CN1CCC(N2CCOC[C@H]2c2nc(-c3ccncc3)c[nH]2)CC1,-3.647
23,Cn1cc(CNc2cnn(CCO)c2)c(-c2ccncc2)n1,-19.35
24,O=C(O)C(F)(F)F.O=C(c1cccs1)N1CCC[C@]2(C[C@@H](OCc3ccncc3)CO2)C1,-0.9808
